Source: PubChem BioAssay
Values without a mark were called inactive. This is one part of the list. Active and inactive are the calls of the source.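 Rule for the calls, unless noted: active = inhibition above the hit cutoff set in the earlier primary screen (cut at about 27% in these data); inactive = the rest.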

Assays:
[1] = target: Protein phosphatase methylesterase 1 (Homo sapiens) (UniProt Q9Y570); test: human PME-1 methylesterase inhibition confirmation – biochemical, fluorescence polarization, FP-Rh probe, triplicate (AID 2171); conditions: recombinant PME-1, FP-Rh probe fluorescence polarization; at 5.9 µM; active compounds read high;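 note: 0% = enzyme with DMSO and 100% = wells lacking PME-1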
Chain of Protein phosphatase methylesterase 1 (Homo sapiens) (Q9Y570 whole entry, looked up, the tested form may be a part): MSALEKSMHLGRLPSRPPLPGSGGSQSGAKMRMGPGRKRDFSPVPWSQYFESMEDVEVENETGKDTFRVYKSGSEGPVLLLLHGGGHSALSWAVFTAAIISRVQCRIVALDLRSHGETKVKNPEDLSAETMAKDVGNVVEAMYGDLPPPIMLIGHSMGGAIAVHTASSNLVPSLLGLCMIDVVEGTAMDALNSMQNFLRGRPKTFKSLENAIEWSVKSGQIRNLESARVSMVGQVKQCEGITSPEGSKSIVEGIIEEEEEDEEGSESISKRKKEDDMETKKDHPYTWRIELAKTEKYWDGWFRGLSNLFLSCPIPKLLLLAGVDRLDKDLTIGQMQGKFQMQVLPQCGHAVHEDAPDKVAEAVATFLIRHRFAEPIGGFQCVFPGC

[2] = target: Nuclear receptor coactivator 3 (Homo sapiens) (UniProt Q9Y6Q9); test: NCOA3 GAL4-fusion reporter inhibition – cell-based, luminescence, quadruplicate, confirmation (AID 588792;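 active = mean inhibition over 43.08%, the solvent-only control mean plus 3 SD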;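 note: 0% = DMSO treated cells and 100% = gossypol at 36 µM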); conditions: HEK293 GAL4-SRC3 luciferase reporter, at 3.6 µM, active compounds read high
Chain of Nuclear receptor coactivator 3 (Homo sapiens) (Q9Y6Q9 whole entry, looked up, the tested form may be a part): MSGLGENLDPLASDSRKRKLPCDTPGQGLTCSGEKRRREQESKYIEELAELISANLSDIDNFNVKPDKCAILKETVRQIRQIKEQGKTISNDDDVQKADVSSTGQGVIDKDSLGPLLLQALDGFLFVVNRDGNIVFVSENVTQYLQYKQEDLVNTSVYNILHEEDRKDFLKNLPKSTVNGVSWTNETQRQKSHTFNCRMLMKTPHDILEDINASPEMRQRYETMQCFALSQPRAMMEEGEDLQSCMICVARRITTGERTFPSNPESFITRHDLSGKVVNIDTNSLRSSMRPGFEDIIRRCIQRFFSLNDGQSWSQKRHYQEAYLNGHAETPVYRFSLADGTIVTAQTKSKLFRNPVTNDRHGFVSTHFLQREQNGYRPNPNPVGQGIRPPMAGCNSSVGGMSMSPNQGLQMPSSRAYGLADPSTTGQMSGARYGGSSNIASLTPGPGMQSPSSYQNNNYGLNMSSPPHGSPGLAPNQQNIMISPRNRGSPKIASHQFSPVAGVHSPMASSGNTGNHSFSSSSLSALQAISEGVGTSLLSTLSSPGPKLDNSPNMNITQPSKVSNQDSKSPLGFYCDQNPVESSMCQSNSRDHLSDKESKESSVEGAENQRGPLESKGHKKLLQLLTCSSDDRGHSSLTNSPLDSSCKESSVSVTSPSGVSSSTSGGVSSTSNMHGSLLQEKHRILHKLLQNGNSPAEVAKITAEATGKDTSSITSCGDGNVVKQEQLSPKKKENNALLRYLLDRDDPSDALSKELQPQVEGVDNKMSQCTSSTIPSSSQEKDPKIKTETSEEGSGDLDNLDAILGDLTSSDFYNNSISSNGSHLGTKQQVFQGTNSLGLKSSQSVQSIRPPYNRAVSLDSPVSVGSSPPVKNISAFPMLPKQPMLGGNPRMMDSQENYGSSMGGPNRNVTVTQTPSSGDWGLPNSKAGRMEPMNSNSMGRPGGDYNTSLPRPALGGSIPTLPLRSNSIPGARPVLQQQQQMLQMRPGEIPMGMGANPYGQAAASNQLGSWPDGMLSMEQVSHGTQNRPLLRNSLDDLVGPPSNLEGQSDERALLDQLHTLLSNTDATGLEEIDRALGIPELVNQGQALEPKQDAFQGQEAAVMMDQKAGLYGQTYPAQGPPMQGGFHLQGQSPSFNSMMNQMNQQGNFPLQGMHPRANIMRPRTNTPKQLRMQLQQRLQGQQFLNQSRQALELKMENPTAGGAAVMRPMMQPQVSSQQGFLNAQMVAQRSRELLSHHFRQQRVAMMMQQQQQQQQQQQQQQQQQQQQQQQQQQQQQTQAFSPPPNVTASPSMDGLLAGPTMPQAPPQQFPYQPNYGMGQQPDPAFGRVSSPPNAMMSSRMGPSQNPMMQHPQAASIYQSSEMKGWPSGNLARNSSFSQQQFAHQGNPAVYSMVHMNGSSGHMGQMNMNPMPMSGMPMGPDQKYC

[3] = system: transactivating tegument protein VP16 (Human herpesvirus 1), Gal4-VP16 luciferase reporter; test: repression of VP16-driven luciferase reporter – cell-based, luminescence, high throughput, counter-screen for SRC3 inhibitor project (AID 588794; in the data active = inhibition above about 30%); conditions: mammalian cells, at 3.6 µM, active compounds read high
[4] = target: Nuclear receptor coactivator 1 (Homo sapiens) (UniProt Q15788); test: NCOA1 GAL4-fusion reporter inhibition – cell-based, luminescence, quadruplicate, confirmation (AID 588820;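 active = mean inhibition above 46.68%, the untreated control wells mean plus 3 SD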;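 note: 0% = DMSO wells and 100% = gossypol 36 µM treated wells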); conditions: HEK293 GAL4-SRC1 luciferase reporter, at 3.6 µM, active compounds read high
[5] = repression of VP16-driven luciferase reporter – cell-based, luminescence, high throughput, counter-screen for SRC1 inhibitor project (AID 588824; in the data active = inhibition above about 25%); conditions: cell-based VP16 transactivation luciferase luminescence; at 3.6 µM; active compounds read high
[6] = StAR promoter reporter inhibitors, counter-screen for LRH-1 inverse agonist project, cell-based, luminescence, high throughput (AID 651611; in the data active = inhibition above about 28%); conditions: StAR promoter luciferase reporter counterscreen, at 3.6 µM, active compounds read high
[7] = target: Nuclear receptor subfamily 5 group A member 2 (Homo sapiens) (UniProt O00482); test: NR5A2 activity suppression in reporter cells – cell-based, luminescence, confirmation (AID 651613; in the data active = inhibition above about 42%;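 note: HEK293T cells co-transfected with LRH-1 and StAR promoter luciferase reporter; 0% = vehicle wells and 100% = parental cells lacking receptor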); conditions: cell-based LRH-1 luciferase reporter, inverse agonism; at 3.6 µM; active compounds read high
Chain of Nuclear receptor subfamily 5 group A member 2 (Homo sapiens) (O00482 whole entry, looked up): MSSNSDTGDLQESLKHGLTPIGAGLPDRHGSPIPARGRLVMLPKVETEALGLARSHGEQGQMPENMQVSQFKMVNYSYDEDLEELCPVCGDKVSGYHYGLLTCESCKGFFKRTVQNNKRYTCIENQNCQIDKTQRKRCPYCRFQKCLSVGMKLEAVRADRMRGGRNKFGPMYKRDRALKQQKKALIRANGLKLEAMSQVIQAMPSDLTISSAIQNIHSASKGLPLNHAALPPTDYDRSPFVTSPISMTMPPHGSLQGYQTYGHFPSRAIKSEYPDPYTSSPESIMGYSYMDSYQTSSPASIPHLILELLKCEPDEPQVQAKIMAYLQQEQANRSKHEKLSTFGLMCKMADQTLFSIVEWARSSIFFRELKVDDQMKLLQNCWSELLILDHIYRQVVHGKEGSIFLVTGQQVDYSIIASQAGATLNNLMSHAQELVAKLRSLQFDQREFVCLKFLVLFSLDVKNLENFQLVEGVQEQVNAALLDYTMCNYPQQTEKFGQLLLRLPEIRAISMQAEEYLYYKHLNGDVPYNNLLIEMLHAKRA

[8] = target: Steroidogenic factor 1 (Homo sapiens) (UniProt Q13285); test: inverse agonism at SF1 nuclear receptor – cell-based, luminescence, high throughput, counter-screen for LRH-1 inverse agonist project (AID 651614; in the data active = inhibition above about 44%;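 note: cells cotransfected with StAR promoter reporter and SF1 expression vector; 0% = vehicle on cells with receptor and 100% = vehicle on cells lacking receptor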); conditions: cell-based SF1 luciferase reporter, at 3.6 µM, active compounds read high
Chain of Steroidogenic factor 1 (Homo sapiens) (Q13285 whole entry, looked up, the tested form may be a part): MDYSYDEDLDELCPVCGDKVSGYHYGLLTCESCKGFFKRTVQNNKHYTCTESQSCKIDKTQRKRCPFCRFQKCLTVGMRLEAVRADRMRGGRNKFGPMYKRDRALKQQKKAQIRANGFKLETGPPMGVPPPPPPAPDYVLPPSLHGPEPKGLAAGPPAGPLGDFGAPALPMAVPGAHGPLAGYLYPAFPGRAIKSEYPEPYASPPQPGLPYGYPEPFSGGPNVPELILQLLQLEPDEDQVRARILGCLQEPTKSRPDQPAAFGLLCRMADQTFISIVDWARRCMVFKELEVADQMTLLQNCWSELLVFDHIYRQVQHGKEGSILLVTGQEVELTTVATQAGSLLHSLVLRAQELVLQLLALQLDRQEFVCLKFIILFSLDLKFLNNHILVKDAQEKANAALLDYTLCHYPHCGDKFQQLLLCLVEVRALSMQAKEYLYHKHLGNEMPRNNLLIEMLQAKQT

[9] = compounds suppressing VP16-driven luciferase signal – cell-based, luminescence, high throughput, counter-screen for LRH-1 inverse agonist project (AID 651615; in the data active = inhibition above about 33%); conditions: Gal4-VP16 luciferase reporter cells, at 3.6 µM, active compounds read high
[10] = system: transactivating tegument protein VP16 (Human herpesvirus 1); test: compounds suppressing VP16-driven luciferase signal – cell-based, luminescence, single concentration, counter-screen for SRC2 inhibitor project (AID 652007; in the data active = inhibition above about 36%); conditions: cell-based VP16 transactivation luciferase reporter, at 8.9 µM, active compounds read high
[11] = target: Nuclear receptor coactivator 2 (Homo sapiens) (UniProt Q15596); test: inhibition of GAL4-SRC2 driven luciferase expression – cell-based, luminescence, HEK293, triplicate, confirmation (AID 652008;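 active = mean inhibition above 46.5%, the solvent-only control mean plus 3 SD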;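 note: 0% = DMSO-treated cells and 100% = Gossypol at 36 µM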); conditions: HEK293 GAL4-SRC2 luciferase reporter, at 8.9 µM, active compounds read high
Chain of Nuclear receptor coactivator 2 (Homo sapiens) (Q15596 whole entry, looked up, the tested form may be a part): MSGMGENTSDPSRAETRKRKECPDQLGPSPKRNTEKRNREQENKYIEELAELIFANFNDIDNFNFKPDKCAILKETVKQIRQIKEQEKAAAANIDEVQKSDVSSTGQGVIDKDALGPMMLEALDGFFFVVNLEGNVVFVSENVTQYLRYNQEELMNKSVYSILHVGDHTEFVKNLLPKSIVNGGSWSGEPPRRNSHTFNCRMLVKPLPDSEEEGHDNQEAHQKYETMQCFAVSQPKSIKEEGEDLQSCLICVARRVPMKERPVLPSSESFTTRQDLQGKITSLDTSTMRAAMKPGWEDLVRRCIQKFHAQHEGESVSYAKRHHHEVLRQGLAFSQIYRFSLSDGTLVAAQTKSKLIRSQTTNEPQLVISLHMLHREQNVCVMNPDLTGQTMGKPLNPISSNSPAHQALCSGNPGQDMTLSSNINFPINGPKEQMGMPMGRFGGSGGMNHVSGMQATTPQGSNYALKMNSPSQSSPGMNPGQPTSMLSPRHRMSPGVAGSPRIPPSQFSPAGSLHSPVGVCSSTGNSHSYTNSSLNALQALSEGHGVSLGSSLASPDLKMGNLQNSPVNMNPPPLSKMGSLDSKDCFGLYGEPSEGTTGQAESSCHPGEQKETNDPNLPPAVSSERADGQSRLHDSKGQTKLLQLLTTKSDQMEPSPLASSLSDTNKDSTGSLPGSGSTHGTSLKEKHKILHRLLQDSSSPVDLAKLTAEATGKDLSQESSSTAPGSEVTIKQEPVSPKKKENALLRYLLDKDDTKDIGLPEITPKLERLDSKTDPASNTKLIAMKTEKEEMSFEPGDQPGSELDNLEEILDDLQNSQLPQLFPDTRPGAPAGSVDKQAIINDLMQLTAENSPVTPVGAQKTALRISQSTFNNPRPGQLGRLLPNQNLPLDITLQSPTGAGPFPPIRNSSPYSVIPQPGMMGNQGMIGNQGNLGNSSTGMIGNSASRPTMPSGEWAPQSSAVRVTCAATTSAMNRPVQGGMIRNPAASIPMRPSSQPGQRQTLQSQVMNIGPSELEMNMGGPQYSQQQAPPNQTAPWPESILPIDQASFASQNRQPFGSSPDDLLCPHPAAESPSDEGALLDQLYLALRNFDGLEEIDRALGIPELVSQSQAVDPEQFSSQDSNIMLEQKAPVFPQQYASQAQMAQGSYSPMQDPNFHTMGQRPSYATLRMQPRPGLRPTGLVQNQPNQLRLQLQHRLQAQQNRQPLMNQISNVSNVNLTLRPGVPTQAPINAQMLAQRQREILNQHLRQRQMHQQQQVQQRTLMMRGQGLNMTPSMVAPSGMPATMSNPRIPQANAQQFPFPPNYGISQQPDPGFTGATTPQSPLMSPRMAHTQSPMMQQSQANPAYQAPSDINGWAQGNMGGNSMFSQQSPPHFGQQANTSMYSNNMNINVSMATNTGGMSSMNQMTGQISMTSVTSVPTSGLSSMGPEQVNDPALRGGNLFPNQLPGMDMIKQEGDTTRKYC

[12] = target: Serine protease HTRA1 (Homo sapiens) (UniProt Q92743); test: confirming inhibition of human HTRA1 – biochemical, fluorescence polarization, confirmation (AID 540248;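 active = mean inhibition over three repeats above a set limit taken from the earlier primary screen, cut at about 37% in these data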;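 note: 0% = HTRA1 with DMSO and 100% = wells lacking HTRA1; inhibitors block probe binding so polarization drops and inhibition rises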); conditions: recombinant HTRA1, FP-rhodamine activity-based probe, at 5.96 µM, active compounds read high
[13] = target: Oxytocin receptor (Homo sapiens) (UniProt P30559); test: oxytocin receptor activation, retest of hits – fluorescence, CHO-OTR cells, triplicate, confirmation (AID 434963;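 active = mean activation above about 20% derived from the earlier single-dose screen, limit read from the data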;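 note: peak over minimum fluorescence ratio per well during a 100 second FLIPR read; 0% = DMSO alone and 100% = oxytocin high control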); conditions: Fluo-8 calcium fluorescence, agonist, at 3 µM, active compounds read high
Chain of Oxytocin receptor (Homo sapiens) (P30559 whole entry, looked up): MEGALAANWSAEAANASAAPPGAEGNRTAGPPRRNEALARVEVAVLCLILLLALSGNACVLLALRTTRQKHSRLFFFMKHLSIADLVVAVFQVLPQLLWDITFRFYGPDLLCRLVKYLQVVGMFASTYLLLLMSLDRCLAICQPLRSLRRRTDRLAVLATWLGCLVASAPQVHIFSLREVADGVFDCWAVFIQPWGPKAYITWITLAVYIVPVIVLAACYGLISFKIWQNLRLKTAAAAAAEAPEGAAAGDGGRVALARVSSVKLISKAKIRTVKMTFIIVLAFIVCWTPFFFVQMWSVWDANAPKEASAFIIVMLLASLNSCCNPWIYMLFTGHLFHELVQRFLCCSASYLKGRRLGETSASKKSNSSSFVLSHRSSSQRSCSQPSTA

[14] = target: Vasopressin V1a receptor (Homo sapiens) (UniProt P37288); test: activators of vasopressin V1R in CHO cells – cell-based, triplicate, fluorescence, counter-screen for OXTR agonist project (AID 434991;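 active = mean activation over triplicate exceeds the hit threshold set in the earlier primary screen, cut at about 20% in these data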;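 note: peak over basal fluorescence ratio within a 100 second read; 0% = DMSO alone and 100% = 3 nM vasopressin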); conditions: Fluo-8 calcium fluorescence, at 3 µM, active compounds read high
[15] = target: Insulin-degrading enzyme (Homo sapiens) (UniProt P14735); test: cellular IDE Abeta-cleavage inhibition – fluorescence polarization, HEK cells, FAbetaB substrate, confirmation (AID 435028;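 active = mean inhibition across triplicate wells above the cutoff set by the earlier primary insulin-degrading enzyme screen, cut at about 16% in these data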;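 note: 0% = DMSO wells and 100% = 60 µM reference IDE inhibitor Ii1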); conditions: at 5.59 µM, active compounds read high
[16] = HEK cell viability loss – luminescence, cytotoxicity control for IDE inhibitor project (AID 449730; in the data active = inhibition above about 22%;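 note: 0% = vehicle wells and 100% = reference cytotoxic drug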); conditions: HEK293 cytotoxicity, ATP luminescence; at 5.59 µM; active compounds read high

Structure (SMILES): Cc1ccc(S(=O)(=O)N2CCN(C(=O)Cn3c(=O)cnc4ccccc43)CC2)cc1
- inhibition [1]: 25.8%

Structure (SMILES): On1onc2c3cc(-c4ccccc4)nc3ccc21
- inhibition [1]: 49.3% (active)

Structure (SMILES): CN1C(=O)NC(c2ccccc2[N+](=O)[O-])C2=C1CCCC2=O (stereo not drawn)
- inhibition [1]: 51.5% (active)

Structure (SMILES): Cc1ccc(S(=O)(=O)/N=C2/C=C(Sc3ncn[nH]3)C(=O)c3ccccc32)cc1
- inhibition [1]: 54.4% (active)

Structure (SMILES): Cc1c(O)ccc(/C(Cc2ccc3ccccc3n2)=N\O)c1O
- inhibition [1]: 53.5% (active)

Structure (SMILES): COc1cc(/C=C2/C(=O)c3cccc([N+](=O)[O-])c3C2=O)c(Br)cc1O
- inhibition [1]: 16.7%

Structure (SMILES): CCN(CC)c1ccc(S(=O)(=O)N2CCOCC2)cc1NC(=O)CN1CCN(Cc2ccccc2)CC1
- inhibition [1]: 72.3% (active)

Structure (SMILES): CCN1/C(=C/C=C/c2oc3ccc(-c4ccccc4)cc3[n+]2CC)Oc2ccc(-c3ccccc3)cc21
- inhibition [1]: -81.5%
- inhibition [2]: 98.3% (active)
- inhibition [3]: 95.4% (active)
- inhibition [4]: 71.9% (active)
- inhibition [5]: 94.2% (active)
- inhibition [6]: 92.2% (active)
- inhibition [7]: 110% (active)
- inhibition [8]: 97.2% (active)
- inhibition [9]: 96.4% (active)

Structure (SMILES): O=C(Nc1ccc(Nc2ccccc2)cc1)Nc1ccccc1Cl
- inhibition [1]: -2.21%

Structure (SMILES): COc1ccc(-c2csc(NC(=O)c3ccccc3NS(=O)(=O)c3ccc(F)c(F)c3)n2)cc1
- inhibition [1]: -5.29%
- inhibition [2]: 69.3% (active)
- inhibition [3]: 71.4% (active)
- inhibition [4]: 55% (active)
- inhibition [5]: 81.9% (active)

Structure (SMILES): N#C/C(=N\Nc1cccc([N+](=O)[O-])c1)C(=O)c1ccc(Br)cc1
- inhibition [1]: 29.5% (active)
- inhibition [2]: 4.19%
- inhibition [3]: 26.8%

Structure (SMILES): Cn1nc(-c2ccccn2)nc2c(=O)n(C)c(=O)nc1-2
- inhibition [1]: 45.9% (active)
- inhibition [2]: 74.8% (active)
- inhibition [3]: 62% (active)
- inhibition [4]: 3.11%
- inhibition [5]: 53.1% (active)
- inhibition [6]: 56.7% (active)
- inhibition [7]: 58.9% (active)
- inhibition [8]: 73.7% (active)
- inhibition [9]: 75.1% (active)
- inhibition [10]: 13.4%
- inhibition [11]: 70.7% (active)

Structure (SMILES): Nc1cc(C(=O)O)c(N)c2c1C(=O)c1ccccc1C2=O
- inhibition [1]: 96.8% (active)

Structure (SMILES): Nc1ccc(C(=O)N/N=C\c2cc(N=Nc3cccc4ccccc34)ccc2O)cc1
- inhibition [1]: 15.1%
- inhibition [2]: 15.1%
- inhibition [3]: 17.7%
- inhibition [4]: 14.5%
- inhibition [5]: 31.8% (active)

Structure (SMILES): Cc1ccc(C(C)C)c(OCc2ccc(C(=O)N/N=C/c3ccc(O)cc3O)cc2)c1
- inhibition [1]: -0.21%
- inhibition [2]: 77.2% (active)
- inhibition [3]: 78.3% (active)
- inhibition [4]: 67% (active)
- inhibition [5]: 77% (active)
- inhibition [6]: 80.8% (active)
- inhibition [7]: 100% (active)
- inhibition [8]: 80.9% (active)
- inhibition [9]: 71.2% (active)
- inhibition [10]: 20.9%
- inhibition [11]: 68.3% (active)

Structure (SMILES): O=C(Nc1ccc(OC(F)(F)F)cc1)c1ccc2c(c1)no[n+]2[O-]
- inhibition [1]: 61.4% (active)
- inhibition [12]: 69.4% (active)
- inhibition [10]: -77.2%
- inhibition [11]: -55.7%

Structure (SMILES): COc1cccc2c1C(=O)c1c(O)c3c(c(O)c1C2=O)C[C@@](O)(C(=O)CO)C[C@@H]3O[C@H]1C[C@H](N)[C@H](O)[C@H](C)O1
- inhibition [1]: 36.3% (active)
- inhibition [2]: 49.7% (active)
- inhibition [3]: 87.7% (active)

Structure (SMILES): O=C(OCCOCCN=C1NS(=O)(=O)c2ccccc21)c1ccccc1Br
- inhibition [1]: 5.54%

Structure (SMILES): Oc1ccccc1N=Nc1nc(-c2ccccc2)c(-c2ccccc2)[nH]1
- inhibition [1]: -3.97%
- inhibition [2]: 81.4% (active)
- inhibition [3]: 76.4% (active)
- inhibition [4]: 76.5% (active)
- inhibition [5]: 71% (active)
- inhibition [6]: 86.9% (active)
- inhibition [7]: 98.3% (active)
- inhibition [8]: 84% (active)
- inhibition [9]: 65.3% (active)

Structure (SMILES): Cc1cc([N+](=O)[O-])ccc1-c1ccc(C2Nc3ccccc3C(=O)N2O)o1 (stereo not drawn)
- inhibition [1]: 25%
- inhibition [2]: 23.6%
- inhibition [3]: 1.31%

Structure (SMILES): Brc1ccc(N/N=C(/N=Nc2nn[nH]n2)c2ccccc2)cc1
- inhibition [1]: 57.1% (active)
- inhibition [2]: 83.2% (active)
- inhibition [3]: 80.2% (active)

Structure (SMILES): O=C(CSc1nnc(SCc2ccccc2Cl)s1)N/N=C/c1c[nH]c2ccccc12
- inhibition [1]: 19.3%

Structure (SMILES): COc1ccc(-c2csc(NC(=O)Nc3ccccc3)n2)cc1
- inhibition [1]: 25.6%

Structure (SMILES): CCN(CC)S(=O)(=O)c1ccc(N/N=C/c2ccc(O)cc2O)nc1
- inhibition [1]: 35% (active)
- inhibition [2]: 68.3% (active)
- inhibition [3]: 67.3% (active)
- inhibition [4]: 63.5% (active)
- inhibition [5]: 58.3% (active)

Structure (SMILES): N#C/C(=C/c1ccc(N2CCCCC2)o1)C(=O)NCCc1c[nH]c2ccccc12
- inhibition [1]: 22.2%
- activation [13]: 33.6% (active)
- activation [14]: 52.1% (active)
- inhibition [15]: 150% (active)
- inhibition [16]: 5.73%

Structure (SMILES): O=C(CNc1ccc2ccccc2c1)N/N=C/c1cc2ccccc2nc1Cl
- inhibition [1]: 22.6%

Structure (SMILES): COc1cccc(/C=N/Nc2ccc([N+](=O)[O-])cn2)c1O
- inhibition [1]: 1.07%
- inhibition [2]: 48% (active)
- inhibition [3]: 10.2%

Structure (SMILES): COc1ccc(S(=O)(=O)/N=C2\C=C(Nc3ccc(O)cc3)C(=O)c3ccccc32)cc1
- inhibition [1]: 63.2% (active)
- inhibition [2]: 94.1% (active)
- inhibition [3]: 92.8% (active)
- inhibition [4]: 85% (active)
- inhibition [5]: 90.8% (active)
- inhibition [6]: 92% (active)
- inhibition [7]: 107% (active)
- inhibition [8]: 96.7% (active)
- inhibition [9]: 97.2% (active)
- inhibition [10]: 67% (active)
- inhibition [11]: 73% (active)
